D3 ag = activates the human D3 dopamine receptor. P35462. max activation, %. D3R DiscoveRx beta-arrestin cells, luminescence, 90 min. 410,000 compounds, 0.58% hits. AID 652048; in the data active = max activation above about 30%; also: 0% is about no effect
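Cells at 1500/well, incubated overnight, then treated with pinned compounds (dopamine as control) for 90 min at 37 degrees C. DiscoveRx reagent added for 30 - 60 minutes at room temperature; luminescence read.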
D1 antag = blocks dopamine activation of the human D1 receptor; P21728; HEK293 TREx D1 cells, calcium flux, dopamine EC80; stronger effect = lower value; activity change, negative = inhibition, % at 10 µM; 360,000 compounds, 3.2% hits; AID 504652; in the data active = activity change below about -30%; also: % is scaled to controls: 0 for no effect and ±100 for the full control effect
Target sequence (P21728 whole entry, looked up): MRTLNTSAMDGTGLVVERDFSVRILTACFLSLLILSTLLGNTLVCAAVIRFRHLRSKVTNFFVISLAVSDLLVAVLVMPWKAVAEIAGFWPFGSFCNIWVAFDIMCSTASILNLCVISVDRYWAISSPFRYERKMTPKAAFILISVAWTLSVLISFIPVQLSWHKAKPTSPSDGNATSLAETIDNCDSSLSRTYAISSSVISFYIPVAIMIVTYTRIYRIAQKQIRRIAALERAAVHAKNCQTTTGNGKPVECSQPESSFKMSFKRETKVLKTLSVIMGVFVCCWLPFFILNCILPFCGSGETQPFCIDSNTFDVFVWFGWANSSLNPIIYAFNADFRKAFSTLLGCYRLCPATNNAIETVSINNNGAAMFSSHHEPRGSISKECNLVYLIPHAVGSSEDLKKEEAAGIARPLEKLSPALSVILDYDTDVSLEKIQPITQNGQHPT
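Tetracycline-induced HEK293 T-REx cells with force-coupled D1 receptor were loaded with a no-wash calcium dye. Compound was added after a 10 s baseline and read kinetically for 180 s; EC80 dopamine was then added and calcium flux followed another 180 s.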
D1 PAM = enhances dopamine response at the human D1 receptor. HEK293 TREx D1 cells, calcium flux, dopamine EC20 potentiation. potentiation, % at 10 µM. 360,000 compounds, 0.036% hits; in the data active = potentiation above about 30%; also: 0% is about no effect
D1 agonist = activates the human D1 dopamine receptor. HEK293 T-REx D1 cells, calcium flux, agonist mode. 360,000 compounds, 1% hits. AID 504660. P21728. activation, % at 2 µM; in the data active = activation above about 30%; also: 0% is about no effect
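Agonism was scored from calcium flux recorded over 180 s (1 read/s) after pintool compound addition, following a 10-cycle baseline. Cells were inducible force-coupled HEK293 TREx D1, plated overnight at 30 C and loaded with no-wash calcium dye.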
D3 antag = antagonists of human D3 dopamine receptor | P35462 | D3R cells, DiscoveRx beta-arrestin luminescence, antagonist mode; stronger effect = lower value | max response, negative = inhibition, % | 360,000 compounds, 2.5% hits | AID 652054; in the data active = max response below about -50%; inconclusive = no clear call, values can overlap the other calls; also: % is scaled to controls: 0 for no effect and ±100 for the full control effect
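Cells expressing the human receptor were seeded at 1500 cells/well, incubated overnight at 37 degrees C in 5% CO2, then exposed to library compounds with dopamine controls for 90 minutes at 37 degrees C before luminescent detection.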
Active calls of the source: *; ? = inconclusive; . = not tested or not shown; ! = not confirmed by another sample. Only some compounds are listed: those with a hit (about 6.1% of all), similar ones and a draw of the others.

SMILES	D3 ag	D1 antag	D1 PAM	D1 agonist	D3 antag
O=C(NCCS(=O)(=O)c1ccc(Br)cc1)c1ccc(Cl)cc1Cl	1	-39*	-8	1	-8
COc1ccc(N/C(=N\c2nc(C)cc(C)n2)NC(=O)C(C)C)cc1OC	-1	2	5	-2	-65*
CCCC(=O)Nc1nc2c(s1)CC(C(C)(C)C)CC2 (stereo unspecified)	7	15	-1	1	.
O=C(C1CCC(=O)N1Cc1ccccc1Cl)N1CCN(c2ccc(F)cc2)CC1 (stereo unspecified)	5	-48*	-6	0	7
COc1ccccc1C(=O)NNC(=S)NC(=O)c1ccco1	-15	-7	-1	50*	-21
Cc1ccc(NC(=O)CSc2nc(-c3ccco3)cc(C(F)(F)F)n2)cc1C	9	-12	-3	4	21
O=C(Nc1ccc(OCc2ccccc2)cc1)Nc1nnc([C@H]2C[C@H](O)[C@@H](CO)O2)s1	-14	.	.	.	-53*
CCCCOC(=O)c1ccc(NC(=S)NC(=O)c2c(Cl)cnn2C)cc1	-3	-7	-5	3	-85*
CCC(C)S(=O)(=O)c1oc(-c2cccs2)nc1S(=O)(=O)c1ccccc1 (stereo unspecified)	-15	11	2	9	.
CCC(Oc1ccccc1F)C(=O)Nc1c(C(=O)c2ccccc2)oc2ccccc12 (stereo unspecified)	0	7	-1	17	.
Cc1c(Cl)c([N+](=O)[O-])nn1CCCC(=O)Nc1cccc(Cl)c1	-7	-32*	8	4	-19
Cc1cc(Br)ccc1NC(=O)CNC(=O)c1ccc(-n2cncn2)c([N+](=O)[O-])c1	-8	-8	-5	-1	-8
CCOC(=O)c1[nH]c2ccc(OC)cc2c1NC(=O)CCN1CCSCC1	0	-2	-1	2	-7
CN(C)c1ccc(/C=C/c2noc(-c3ccccc3O)n2)cc1	5	3	-2	1	.
CC(=O)/C(N=Nc1cccc(C(F)(F)F)c1)=C(\C)O	9	-7	1	4	12
C=CCOC(=O)/C(=C/c1ccco1)NC(=O)/C=C/c1ccccc1	0	-8	-4	4	8
O=C(CSc1nc2c([nH]c3ccccc32)c(=O)n1-c1ccc(F)cc1)NCc1ccc(F)cc1	-1	1	-4	4	.
O=C(Nc1cccc(-c2ccc(N3CCCCC3)nn2)c1)C(F)(F)F	-1	-33*	-11	12	-20
CCN(CC)CCNC(=O)c1ccc(NC(=O)Cc2ccc(OC)c(S(=O)(=O)N3CCOCC3)c2)cc1	-20	.	.	.	-24
Cc1c(N/N=C(\C#N)C(=O)c2ccccc2)c(=O)n(-c2ccccc2)n1C	-20	1	-3	6	-68*
COC(=O)[C@@H]1C[C@@]2(O)[C@H](O)[C@H](O)[C@H](O)C[C@H]2N1CC1CC1	12	-15	4	5	-7
COC(=O)c1c(NC(=O)c2ccco2)sc2c1CCN(C(C)C)C2	-2	-17	0	33*	0
COc1ccc(/C=C2\SC(=S)N(CCC(=O)Nc3ccc(O)cc3)C2=O)cc1	-2	27	-8	0	-17
CCC1(c2ccc(F)cc2)NC(=O)N(CC(=O)c2cc(C)n(C3CC3)c2C)C1=O (stereo unspecified)	0	-3	-2	41*	10
CC(C)(C)n1nnnc1C(c1ccccc1)N1CCCN(Cc2ccc(F)cc2)CC1 (stereo unspecified)	-13	.	.	.	-105*
SMILES	D3 ag	D1 antag	D1 PAM	D1 agonist	D3 antag
Cn1nnnc1SCC(=O)NNC(=O)c1ccc(F)cc1	-3	-1	6	2	-57*
CN(CC(=O)Nc1ccc(N2CCOCC2)cc1)C(=O)c1cc(F)c(F)cc1Cl	9	-42*	-7	0	-8
O=C(c1ccc(Cl)cc1)n1nc(-c2ccco2)nc1NCc1cccs1	-2	0	-1	2	.
CCCC(=O)Nc1ccccc1C(=O)OCc1cc(=O)n2nc(C(C)C)sc2n1	-5	6	0	4	.
CCN1CCCC(NC(=O)c2cc([N+](=O)[O-])ccc2OC)C1 (stereo unspecified)	-26	3	6	5	-60*
O=C(NCCN1CCCCC1)Nc1ccccc1	-24	6	-3	6	-17
Cc1ccc(C)c(NC(=O)CSc2nnc(-c3ccncc3)n2N)c1	-3	1	-3	1	-70*

Screens from PubChem BioAssay.
